# Results as given in the supplement of paper PMC6411743.
# ± gives the standard deviation of the averaged measurements. About 5,400 targets were measured; listed, in parts, are those with the largest changes and a random draw of the rest.
# What was measured:
# Test in all cases: NP40-soluble protein abundance relative to vehicle (solubility fold change) (ratio); higher = more soluble protein in presence of GTP
# ARHGAP1 = biological target: T1, ARHGAP1 (UniProt Q07960)
# T1 sequence (whole entry): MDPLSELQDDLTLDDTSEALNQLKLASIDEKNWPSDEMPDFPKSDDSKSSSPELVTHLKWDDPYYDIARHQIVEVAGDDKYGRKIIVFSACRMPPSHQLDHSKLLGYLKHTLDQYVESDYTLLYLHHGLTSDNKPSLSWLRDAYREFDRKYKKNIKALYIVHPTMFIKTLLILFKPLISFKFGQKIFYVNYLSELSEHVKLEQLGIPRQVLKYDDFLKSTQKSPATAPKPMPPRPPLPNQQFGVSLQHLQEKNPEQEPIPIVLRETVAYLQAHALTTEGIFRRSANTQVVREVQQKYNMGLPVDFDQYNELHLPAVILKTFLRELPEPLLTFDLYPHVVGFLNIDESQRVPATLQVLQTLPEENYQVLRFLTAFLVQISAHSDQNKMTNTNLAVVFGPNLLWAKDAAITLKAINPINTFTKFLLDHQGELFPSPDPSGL
# Procedure, shortened: (§1)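 Each value is a fold change relative to the detergent-processed vehicle, calculated per replicate from vsn-normalised intensities. Jurkat crude lysate received eight concentrations (0.1 to 10 mM) for 10 min at room temperature and 3 min at 37 °C, then was solubilised in 0.8% NP40 with benzonase (60 min, 4 °C). The ultracentrifuged supernatant was TMT-labelled and run by LC-MS/MS in three independent experiments.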
# [1] = biological target: T2, UniProt Q08170|A0A0D9SEM4
# T2 sequence (whole entry): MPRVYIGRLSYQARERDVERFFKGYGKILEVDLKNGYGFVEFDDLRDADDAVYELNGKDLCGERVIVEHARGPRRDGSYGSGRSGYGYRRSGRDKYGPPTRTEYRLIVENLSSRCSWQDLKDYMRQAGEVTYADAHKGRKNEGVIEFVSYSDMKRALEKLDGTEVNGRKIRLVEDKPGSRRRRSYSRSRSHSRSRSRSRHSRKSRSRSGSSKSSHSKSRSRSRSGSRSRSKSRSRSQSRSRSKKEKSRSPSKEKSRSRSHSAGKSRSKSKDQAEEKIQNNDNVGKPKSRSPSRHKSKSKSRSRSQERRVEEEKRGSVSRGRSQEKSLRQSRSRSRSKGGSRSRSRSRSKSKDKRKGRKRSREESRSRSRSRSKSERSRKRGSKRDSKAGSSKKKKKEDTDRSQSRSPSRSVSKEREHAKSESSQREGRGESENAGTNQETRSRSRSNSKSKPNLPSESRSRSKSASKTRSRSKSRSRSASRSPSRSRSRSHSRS
# Procedure, shortened: as §1
# [2] = biological target: T3, UniProt Q4ADV7|Q4ADV7-3|Q4ADV7-2
# T3 sequence (whole entry): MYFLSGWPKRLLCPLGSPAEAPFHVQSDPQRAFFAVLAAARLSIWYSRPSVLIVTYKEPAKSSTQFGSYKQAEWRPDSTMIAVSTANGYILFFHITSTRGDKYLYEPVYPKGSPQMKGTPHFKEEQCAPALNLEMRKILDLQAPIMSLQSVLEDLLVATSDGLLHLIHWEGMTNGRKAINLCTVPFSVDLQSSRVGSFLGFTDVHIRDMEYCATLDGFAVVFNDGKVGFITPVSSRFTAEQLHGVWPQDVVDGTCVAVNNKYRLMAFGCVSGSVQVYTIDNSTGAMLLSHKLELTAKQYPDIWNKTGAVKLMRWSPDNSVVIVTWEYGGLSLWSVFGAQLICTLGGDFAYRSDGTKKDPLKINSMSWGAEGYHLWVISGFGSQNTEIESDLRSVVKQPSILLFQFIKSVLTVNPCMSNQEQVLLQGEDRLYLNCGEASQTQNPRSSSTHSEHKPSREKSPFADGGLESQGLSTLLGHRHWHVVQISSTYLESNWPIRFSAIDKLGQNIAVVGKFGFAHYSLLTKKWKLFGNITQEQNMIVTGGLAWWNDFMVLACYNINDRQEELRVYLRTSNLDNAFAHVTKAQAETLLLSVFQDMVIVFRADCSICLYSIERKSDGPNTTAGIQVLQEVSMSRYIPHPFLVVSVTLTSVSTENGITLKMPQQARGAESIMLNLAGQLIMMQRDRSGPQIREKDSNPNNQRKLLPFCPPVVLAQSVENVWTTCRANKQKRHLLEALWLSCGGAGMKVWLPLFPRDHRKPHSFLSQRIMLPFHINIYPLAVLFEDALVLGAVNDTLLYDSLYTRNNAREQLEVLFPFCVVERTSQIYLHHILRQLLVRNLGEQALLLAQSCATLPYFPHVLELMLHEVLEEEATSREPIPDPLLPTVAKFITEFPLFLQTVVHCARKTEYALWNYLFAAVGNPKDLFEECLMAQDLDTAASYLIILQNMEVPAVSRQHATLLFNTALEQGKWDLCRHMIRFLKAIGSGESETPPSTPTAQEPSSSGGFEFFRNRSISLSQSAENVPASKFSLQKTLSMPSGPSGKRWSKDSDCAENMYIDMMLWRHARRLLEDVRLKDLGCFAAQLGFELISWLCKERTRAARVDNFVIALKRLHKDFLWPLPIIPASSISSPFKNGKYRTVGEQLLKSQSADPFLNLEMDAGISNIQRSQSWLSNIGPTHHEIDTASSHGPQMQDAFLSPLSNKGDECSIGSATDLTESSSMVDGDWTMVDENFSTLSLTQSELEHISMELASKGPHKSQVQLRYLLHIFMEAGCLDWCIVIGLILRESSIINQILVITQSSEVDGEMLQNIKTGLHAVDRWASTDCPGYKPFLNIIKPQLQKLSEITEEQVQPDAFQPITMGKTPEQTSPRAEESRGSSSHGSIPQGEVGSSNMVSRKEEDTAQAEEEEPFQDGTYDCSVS
# Procedure, shortened: as §1
# UniProt Q68CQ4 = biological target: T4, UniProt Q68CQ4
# T4 sequence (whole entry): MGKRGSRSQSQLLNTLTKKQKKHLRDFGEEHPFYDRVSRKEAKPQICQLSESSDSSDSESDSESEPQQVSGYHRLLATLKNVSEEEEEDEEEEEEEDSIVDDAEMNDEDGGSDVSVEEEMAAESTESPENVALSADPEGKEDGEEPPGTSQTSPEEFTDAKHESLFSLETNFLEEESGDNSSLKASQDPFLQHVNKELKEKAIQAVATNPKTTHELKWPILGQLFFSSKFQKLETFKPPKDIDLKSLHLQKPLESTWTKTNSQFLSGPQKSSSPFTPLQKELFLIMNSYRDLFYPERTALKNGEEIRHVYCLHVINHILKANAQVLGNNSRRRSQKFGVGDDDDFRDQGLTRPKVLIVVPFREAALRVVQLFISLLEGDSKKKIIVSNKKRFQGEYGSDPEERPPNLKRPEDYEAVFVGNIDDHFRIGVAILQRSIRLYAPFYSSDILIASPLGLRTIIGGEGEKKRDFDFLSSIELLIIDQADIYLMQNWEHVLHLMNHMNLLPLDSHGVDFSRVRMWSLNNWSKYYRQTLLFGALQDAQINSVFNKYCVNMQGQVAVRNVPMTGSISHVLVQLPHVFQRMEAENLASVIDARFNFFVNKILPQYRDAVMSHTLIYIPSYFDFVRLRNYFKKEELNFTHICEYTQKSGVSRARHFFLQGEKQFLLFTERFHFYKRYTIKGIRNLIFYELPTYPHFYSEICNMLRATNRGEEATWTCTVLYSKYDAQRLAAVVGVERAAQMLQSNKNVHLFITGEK
# Procedure, shortened: as §1
# [3] = biological target: T5, UniProt Q6ULP2|Q6ULP2-2|Q6ULP2-4|Q6ULP2-5|Q6ULP2-3
# T5 sequence (whole entry): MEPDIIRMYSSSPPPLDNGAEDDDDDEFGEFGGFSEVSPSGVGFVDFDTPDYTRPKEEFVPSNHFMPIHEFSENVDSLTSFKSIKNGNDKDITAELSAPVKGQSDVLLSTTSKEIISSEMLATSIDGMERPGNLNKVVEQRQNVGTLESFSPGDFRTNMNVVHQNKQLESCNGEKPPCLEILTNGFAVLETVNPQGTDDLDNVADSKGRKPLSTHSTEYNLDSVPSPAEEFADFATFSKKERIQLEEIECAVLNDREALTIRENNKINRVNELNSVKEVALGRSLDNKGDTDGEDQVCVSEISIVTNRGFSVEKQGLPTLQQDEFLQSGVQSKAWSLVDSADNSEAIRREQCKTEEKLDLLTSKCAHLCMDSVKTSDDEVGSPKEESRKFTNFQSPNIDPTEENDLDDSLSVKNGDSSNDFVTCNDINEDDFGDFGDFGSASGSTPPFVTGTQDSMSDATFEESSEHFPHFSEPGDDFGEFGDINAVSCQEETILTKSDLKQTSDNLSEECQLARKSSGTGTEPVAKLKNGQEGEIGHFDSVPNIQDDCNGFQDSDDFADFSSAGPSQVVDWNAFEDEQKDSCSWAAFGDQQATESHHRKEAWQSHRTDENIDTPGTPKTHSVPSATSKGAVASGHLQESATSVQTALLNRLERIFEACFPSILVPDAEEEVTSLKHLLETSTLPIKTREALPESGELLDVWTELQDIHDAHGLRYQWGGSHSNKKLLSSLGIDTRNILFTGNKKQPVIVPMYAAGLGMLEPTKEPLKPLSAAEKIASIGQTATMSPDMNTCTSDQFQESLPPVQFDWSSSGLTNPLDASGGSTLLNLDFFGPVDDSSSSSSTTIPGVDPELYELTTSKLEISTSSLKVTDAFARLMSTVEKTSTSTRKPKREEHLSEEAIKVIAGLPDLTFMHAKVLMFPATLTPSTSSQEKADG
# Procedure, shortened: as §1
structure (smiles),measurement,setting,value
Nc1nc2c(ncn2[C@@H]2O[C@H](COP(=O)(O)OP(=O)(O)OP(=O)(O)O)[C@@H](O)[C@H]2O)c(=O)[nH]1 [guanosine triphosphate],NP40-soluble protein abundance,ARHGAP1; concentration: 0.1mM,0.963 ± 0.015
same,NP40-soluble protein abundance,ARHGAP1; concentration: 0.5mM,0.961 ± 0.012
same,NP40-soluble protein abundance,ARHGAP1; concentration: 1mM,0.952 ± 0.011
same,NP40-soluble protein abundance,ARHGAP1; concentration: 2mM,0.93 ± 0.045
same,NP40-soluble protein abundance,ARHGAP1; concentration: 4mM,0.942 ± 0.042
same,NP40-soluble protein abundance,ARHGAP1; concentration: 6mM,0.911 ± 0.037
same,NP40-soluble protein abundance,ARHGAP1; concentration: 8mM,0.867 ± 0.06
same,NP40-soluble protein abundance,ARHGAP1; concentration: 10mM,0.908 ± 0.064
same,NP40-soluble protein abundance,[1]; concentration: 0.1mM,0.928 ± 0.042
same,NP40-soluble protein abundance,[1]; concentration: 0.5mM,1.23 ± 0.055
same,NP40-soluble protein abundance,[1]; concentration: 1mM,1.27 ± 0.028
same,NP40-soluble protein abundance,[1]; concentration: 2mM,1.15 ± 0.052
same,NP40-soluble protein abundance,[1]; concentration: 4mM,0.94 ± 0.034
same,NP40-soluble protein abundance,[1]; concentration: 6mM,1.09 ± 0.042
same,NP40-soluble protein abundance,[1]; concentration: 8mM,1.2 ± 0.053
same,NP40-soluble protein abundance,[1]; concentration: 10mM,1.08 ± 0.035
same,NP40-soluble protein abundance,[2]; concentration: 0.1mM,1.09 ± 0.11
same,NP40-soluble protein abundance,[2]; concentration: 0.5mM,1.13 ± 0.091
same,NP40-soluble protein abundance,[2]; concentration: 1mM,1.02 ± 0.04
same,NP40-soluble protein abundance,[2]; concentration: 2mM,1.07 ± 0.077
same,NP40-soluble protein abundance,[2]; concentration: 4mM,1.12 ± 0.18
same,NP40-soluble protein abundance,[2]; concentration: 6mM,0.946 ± 0.025
same,NP40-soluble protein abundance,[2]; concentration: 8mM,0.92397 ± 0.00016
same,NP40-soluble protein abundance,[2]; concentration: 10mM,0.963 ± 0.19
same,NP40-soluble protein abundance,UniProt Q68CQ4; concentration: 0.1mM,1.02 ± 0.068
same,NP40-soluble protein abundance,UniProt Q68CQ4; concentration: 0.5mM,1.02 ± 0.051
same,NP40-soluble protein abundance,UniProt Q68CQ4; concentration: 1mM,1.01 ± 0.048
same,NP40-soluble protein abundance,UniProt Q68CQ4; concentration: 2mM,0.992 ± 0.04
same,NP40-soluble protein abundance,UniProt Q68CQ4; concentration: 4mM,0.999 ± 0.026
same,NP40-soluble protein abundance,UniProt Q68CQ4; concentration: 6mM,0.994 ± 0.042
same,NP40-soluble protein abundance,UniProt Q68CQ4; concentration: 8mM,1.02 ± 0.046
same,NP40-soluble protein abundance,UniProt Q68CQ4; concentration: 10mM,1.03 ± 0.048
same,NP40-soluble protein abundance,[3]; concentration: 0.1mM,1.01 ± 0.098
same,NP40-soluble protein abundance,[3]; concentration: 0.5mM,1.02 ± 0.066
same,NP40-soluble protein abundance,[3]; concentration: 1mM,0.979 ± 0.064
same,NP40-soluble protein abundance,[3]; concentration: 2mM,1 ± 0.044
same,NP40-soluble protein abundance,[3]; concentration: 4mM,1.06 ± 0.041
same,NP40-soluble protein abundance,[3]; concentration: 6mM,1 ± 0.023
same,NP40-soluble protein abundance,[3]; concentration: 8mM,1.03 ± 0.033
same,NP40-soluble protein abundance,[3]; concentration: 10mM,1.02 ± 0.042
